An excerpt weighted towards active compounds, which were near 12% of everything screened.
HP1b binding inh: inhibitors of HP1-beta chromodomain binding to methylated histone tails | P83916 | AlphaScreen HP1-beta / biotin-H3K9me3 peptide binding | Potency, µM (highest dose often 114 µM), without a hit: at the highest dose activity change, negative = inhibition, most hits filed as inhibitors | 390,000 compounds, 0.56% hits | AID 540317; note: potency is the fitted concentration of half-maximal effect; nearly all actives have a fitted effect of over 70% in size
Target sequence (P83916 whole entry, looked up): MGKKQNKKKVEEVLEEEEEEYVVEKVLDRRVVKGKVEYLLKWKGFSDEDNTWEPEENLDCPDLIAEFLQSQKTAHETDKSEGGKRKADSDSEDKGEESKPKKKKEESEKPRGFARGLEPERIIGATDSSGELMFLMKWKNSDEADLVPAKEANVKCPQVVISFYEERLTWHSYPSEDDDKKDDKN
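AlphaScreen: HP1-beta (50 nM) preformed 30 min with biotin-H3(1-18)K9me3 peptide (50 nM) in PBS pH 7.4, 0.01% Tween-20. Compound added for 30 min at RT, then streptavidin donor/nickel chelate acceptor beads (10 ug/mL) for 30 min.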
Sfp PPTase inh: inhibitors of Bacillus subtilis Sfp phosphopantetheinyl transferase | Potency, µM, without a hit: largest response in the series, negative = inhibition, most hits filed as inhibitors | 310,000 compounds, 3.5% hits | Biochemical Sfp PPTase activity, qHTS | AID 1490 | Q9F4F7;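 note: the enzyme is Sfp with the accession as filed and its product quenches rhodamine fluorescence; potency is the fitted concentration of half-maximal effect; 0% = enzyme reaction without inhibitor and -100% = no enzyme wells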
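Fluorescence-quenching assay with 15 nM Sfp, 5 uM rhodamine-CoA and 12.5 uM BHQ-2-labelled ybbR peptide in pH 7.6 Hepes/MgCl2 buffer. Enzyme was pre-incubated with compound for 15 min at room temperature. Rate was taken from the 30-min fluorescence change (525/598 nm).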
PLK1 PBD block: blocks phosphopeptide binding to human PLK1 polo-box domain; AID 720504; P53350; 360,000 compounds, 2.8% hits; Plk1 PBD binding of FITC phosphopeptide, fluorescence polarization; Potency, µM, for inactives: max response, negative = inhibition, hits mostly inhibitors; note: potency is the fitted concentration of half-maximal effect; series mostly up to about 57 µM; % is set by controls: 0 for no effect and ±100 for the full control effect; nearly all actives have a fitted effect of over 65% in size
Target sequence (P53350 whole entry, looked up, the tested form may be a part): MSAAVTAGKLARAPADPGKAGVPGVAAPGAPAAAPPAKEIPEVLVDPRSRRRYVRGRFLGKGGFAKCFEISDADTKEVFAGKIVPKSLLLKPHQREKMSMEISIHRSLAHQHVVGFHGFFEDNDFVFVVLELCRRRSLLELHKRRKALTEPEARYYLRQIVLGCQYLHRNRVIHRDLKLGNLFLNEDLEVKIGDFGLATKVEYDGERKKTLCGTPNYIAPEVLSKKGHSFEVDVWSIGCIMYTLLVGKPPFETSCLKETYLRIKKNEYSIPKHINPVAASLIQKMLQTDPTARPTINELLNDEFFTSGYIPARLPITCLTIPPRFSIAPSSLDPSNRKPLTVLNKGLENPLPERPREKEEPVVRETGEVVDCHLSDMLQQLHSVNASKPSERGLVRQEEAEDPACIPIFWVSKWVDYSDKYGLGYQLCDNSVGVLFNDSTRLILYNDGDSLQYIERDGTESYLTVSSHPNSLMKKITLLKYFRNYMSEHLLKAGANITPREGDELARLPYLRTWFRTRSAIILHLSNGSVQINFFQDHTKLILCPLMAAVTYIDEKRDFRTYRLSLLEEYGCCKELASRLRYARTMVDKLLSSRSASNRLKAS
BAZ2B block: BAZ2B (human) inhibition; AlphaScreen BAZ2B-H3K14Ac peptide displacement; 360,000 compounds, 4.4% hits; Q9UIF8; Potency, µM (top dose mostly 114 µM), for the others: top-dose activity change, negative = inhibition, usual class: inhibitors; note: potency is the fitted concentration of half-maximal effect; % is set by controls: 0 for no effect and ±100 for the full control effect; nearly all actives have a fitted effect of over 60% in size
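Protein-peptide AlphaScreen: BAZ2B 50 nM, b-H3K14Ac 50 nM, 1x PBS pH 7.4 + 0.01% Tween-20. Preincubation 30 min RT; cpd 30 min RT (top 110 uM); beads 20 min RT, light-protected.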
JMJD2A Tudor: inhibitors of human JMJD2A Tudor domain | AlphaScreen JMJD2A-Tudor / H3K4me3 peptide binding | 390,000 compounds, 4.4% hits | Potency, µM (top dose mostly 114 µM), for inactives: at the top dose activity change, negative = inhibition, hits mostly inhibitors | O75164; note: potency is the fitted concentration of half-maximal effect; % is set by controls: 0 for no effect and ±100 for the full control effect; nearly all actives have a fitted effect of over 50% in size
G9a block: blocks human histone lysine methyltransferase G9a. Q96KQ7. G9a H3K9 monomethylation, AlphaScreen, 2 h. 350,000 compounds, 8.8% hits. Potency, µM (titrated, usually from 102 µM), for the others: at the top dose activity, negative = inhibition, most hits filed as inhibitors; note: potency is the fitted concentration of half-maximal effect; % is set by controls: 0 for no effect and ±100 for the full control effect; nearly all actives have a fitted effect of over 75% in size
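AlphaScreen detection with an anti-monomethyl H3K9 antibody quantified product after a 2 h room-temperature reaction containing 500 nM biotinylated H3K9 peptide, 20 µM SAM and 20 nM enzyme, which had been preincubated 15 min with compound.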
Sfp PPTase conf: confirmation of Bacillus subtilis Sfp PPTase inhibitors | Sfp PPTase enzymatic assay, qHTS titration | Potency, µM (top dose mostly 114 µM), without a hit: top-dose activity change, negative = inhibition, hits mostly inhibitors | shares compounds with Sfp PPTase inh | 380 compounds, 79% hits | AID 2701;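 note: potency is the fitted concentration of half-maximal effect; plate controls were uninhibited Sfp reaction for no effect and no enzyme control for full effect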
Sfp gel assay: Blocks Sfp PPTase activity, gel read-out. shares compounds with Sfp PPTase inh. purified Sfp, gel-based phosphopantetheinylation read-out. Potency, µM, actives largely listed as inhibitors. 210 compounds, 20% hits. AID 2707;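 active = potency below 100 µM; inconclusive = dose-dependent response but potency above 100 µM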;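 note: band intensities scaled against SCH202676 control wells before curve fitting; potency is an IC50 for inhibitors of Sfp transfer activity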
An asterisk follows results filed as active; [ ] = dose if it differs, or a comment. Unless noted, calls come from the whole dose curve; as a rule, active = well fitted curve in the direction sought with a large enough effect; inconclusive = small, poorly fitted or top-dose-only effect, or another doubt; inactive = no such curve, though single readings can be large; an effect the other way counts as inactive or inconclusive.

What do the screens show for `COc1ccccc1NS(=O)(=O)c1cc(NC(=O)c2sccc2C)ccc1N1CCCC1`?
HP1b binding inh: inconclusive; Sfp PPTase inh: 2.82µM*; PLK1 PBD block: 6.7µM*; BAZ2B block: -30.5%; JMJD2A Tudor: -17.5%; G9a block: 3.55µM*; Sfp PPTase conf: 16.7µM*

How did CCN(CC)S(=O)(=O)c1ccc2c(c1)nc(CCC(=O)O)n2C do in these assays?
HP1b binding inh: 14.8%; Sfp PPTase inh: 20µM*; PLK1 PBD block: inconclusive; BAZ2B block: -19.5%; JMJD2A Tudor: -14.7%[11.4 µM]; G9a block: 25.1µM*; Sfp PPTase conf: 46.9µM*

Results for O=C(O)c1cc(/C=C/C(=O)c2cc(F)ccc2O)c2c(c1)COCO2 ?
HP1b binding inh: -6.5%; Sfp PPTase inh: 22.4µM*; PLK1 PBD block: inconclusive; BAZ2B block: 50.1µM*; JMJD2A Tudor: inconclusive; Sfp PPTase conf: 46.9µM*; Sfp gel assay: inactive

Results for COc1ccccc1CNC(=O)Nc1cccs1 ?
HP1b binding inh: inconclusive; Sfp PPTase inh: 3.98µM*; PLK1 PBD block: -28.4%; BAZ2B block: inconclusive; JMJD2A Tudor: 56.2µM*; G9a block: -48.4%[2.33 µM]; Sfp PPTase conf: 23.5µM*

Results for Cc1cnc(=O)[nH]c1SCC(=O)c1ccc(F)cc1 ?
HP1b binding inh: -31.9%; Sfp PPTase inh: 14.1µM*; PLK1 PBD block: 11.9µM*; BAZ2B block: inconclusive; JMJD2A Tudor: -23.2%; G9a block: 7.08µM*; Sfp PPTase conf: 8.35µM*

What do the screens show for `Cn1cnc2c1c(=O)n(Cc1cccc(Br)c1)c(=O)n2C`?
HP1b binding inh: 14.8%; Sfp PPTase inh: inconclusive; PLK1 PBD block: -0.9%; BAZ2B block: 10.0%; JMJD2A Tudor: -20.7%; G9a block: -6.7%[12.7 µM]

How did Cc1ccn2c(Nc3ccc4c(c3)OCO4)c(-c3ccccn3)nc2c1 do in these assays?
HP1b binding inh: 50.1µM*; Sfp PPTase inh: 2.82µM*; PLK1 PBD block: -4.8%; BAZ2B block: 12.6µM*; JMJD2A Tudor: 12.6µM*; G9a block: inconclusive; Sfp PPTase conf: inconclusive; Sfp gel assay: inactive

How did Nc1c(C(=O)NC2CC2)sc2nc3c(c(-c4ccco4)c12)CC/C3=C/c1ccco1 do in these assays?
HP1b binding inh: 14.1µM*; Sfp PPTase inh: 5.01µM*; PLK1 PBD block: inconclusive; BAZ2B block: 0.3%; JMJD2A Tudor: 7.08µM*; G9a block: 3.16µM*; Sfp PPTase conf: 8.35µM*

Results for COc1ccc(NC(=S)N(CCC(C)C)C2CCN(C(C)C)CC2)cc1Cl ?
HP1b binding inh: 11.5%; Sfp PPTase inh: 3.98µM*; PLK1 PBD block: 2.12µM*; BAZ2B block: -9.2%; JMJD2A Tudor: -34.8%; G9a block: 5.01µM*; Sfp PPTase conf: 1.87µM*

Results for CCOC(=O)c1c(C)n(O)c2ccc(Cl)cc2c1=O ?
HP1b binding inh: 19.5%; Sfp PPTase inh: 35.5µM*; PLK1 PBD block: -9.7%; BAZ2B block: -31.7%; JMJD2A Tudor: -15.8%; G9a block: inconclusive; Sfp PPTase conf: 74.4µM*; Sfp gel assay: inactive

Results for CCOC(=O)c1nn(-c2ccccc2C)c(=O)c2c(N)scc12 ?
HP1b binding inh: -16.2%; Sfp PPTase inh: 3.16µM*; PLK1 PBD block: -14.2%; BAZ2B block: 79.4µM*; JMJD2A Tudor: 17.8µM*; G9a block: 3.16µM*; Sfp PPTase conf: 14.8µM*

Results for Cc1cc(C(=O)NCc2ccc(F)cc2)c2ccccc2n1 ?
HP1b binding inh: 10.0%; Sfp PPTase inh: 2.7%; PLK1 PBD block: -3.9%; BAZ2B block: 3.9%; JMJD2A Tudor: -12.6%; G9a block: 21.9%

What do the screens show for `CCOc1ccc(-c2c(=O)n(OCC)c3ccccc3[n+]2[O-])cc1`?
HP1b binding inh: 66.9%; Sfp PPTase inh: 14.3%; PLK1 PBD block: inconclusive; BAZ2B block: 7.6%; JMJD2A Tudor: -1.0%; G9a block: 5.6%

Results for CCOC(=O)CSc1nnc(CNC(=O)c2cccc(C)c2)n1C ?
HP1b binding inh: 14.9%; Sfp PPTase inh: 18.2%; PLK1 PBD block: -15.6%; BAZ2B block: 9.5%; JMJD2A Tudor: 0.7%; G9a block: 11.8%

Results for CCOc1cc(/C=N/Nc2ncnc(Cl)c2N)ccc1O ?
HP1b binding inh: -10.0%; Sfp PPTase inh: -76.1%; PLK1 PBD block: -6.1%; BAZ2B block: -27.4%; JMJD2A Tudor: -27.1%; G9a block: inconclusive

What do the screens show for `CCS(=O)(=O)c1nc(S(=O)(=O)c2ccc(Cl)cc2)c(N2CCC(C(N)=O)CC2)s1`?
HP1b binding inh: 23.9%; Sfp PPTase inh: 3.4%; PLK1 PBD block: 5.4%; BAZ2B block: -15.0%; JMJD2A Tudor: 16.3%; G9a block: 30.3%

How did CCC1=C[C@@H]2CN(C1)Cc1c([nH]c3ccccc13)[C@@](C(=O)OC)(c1cc3c(cc1OC)N(C)[C@H]1[C@@](O)(C(=O)OC)[C@H](OC(C)=O)[C@]4(CC)C=CCN5CC[C@]31[C@@H]54)C2 do in these assays?
Sfp PPTase inh: 14.1µM*; Sfp PPTase conf: inconclusive; Sfp gel assay: 55.6µM*

Results for CCN1CCN(C(=O)NC(c2ccc(C)c(F)c2)C(Cl)Cl)CC1 (stereo unspecified) ?
HP1b binding inh: 19.3%; Sfp PPTase inh: 12.3%; PLK1 PBD block: -8.5%; BAZ2B block: -7.8%; JMJD2A Tudor: -7.7%; G9a block: inconclusive

Results for CC1=CC2C(C)(C)CC(=O)C[C@]2(C)CC1COc1ccc2c(c1)CC(=O)C=C2 (stereo partly specified) ?
Sfp PPTase inh: -11.2%

Results for Cc1cc(C(F)(F)F)nn1Cc1ccc(C(=O)NCc2ccco2)o1 ?
HP1b binding inh: 30.9%; Sfp PPTase inh: 0.891µM*; PLK1 PBD block: -15.0%; BAZ2B block: 19.2%; JMJD2A Tudor: -29.5%; G9a block: inconclusive; Sfp PPTase conf: 46.9µM*

What do the screens show for `CCOC(=O)c1nn(-c2ccccc2)c(=O)c2c(N)scc12`?
HP1b binding inh: 21.9%; Sfp PPTase inh: 12.6µM*; PLK1 PBD block: 2.67µM*; JMJD2A Tudor: -34.4%[11.4 µM]; G9a block: 1.58µM*; Sfp PPTase conf: 18.7µM*

How did CCC1CCCCN1C(=O)c1ccc2c(c1)C(=O)N(c1ccc(C)cc1)C2=O (stereo unspecified) do in these assays?
HP1b binding inh: -2.6%; Sfp PPTase inh: -16.7%; PLK1 PBD block: -12.7%; BAZ2B block: -16.5%; JMJD2A Tudor: -15.4%; G9a block: 19.2%

Bioassay records as filed in PubChem BioAssay.
